Shiga toxin inh – blocks Shiga toxin action in Vero cells; Vero cells, Shiga toxin protein synthesis inhibition reporter; inhibition, % at 38.7 µM; 9.2% of 290,000 active; AID 2315; in the data active means inhibition mostly above about 28%, no sharp cut-off; inactive means mostly below about 43%; further: 0% is about no effect
NS1 inh – blocks influenza NS1 protein function | Potency, µM (series often up to 46.1 µM), without a hit: top-dose activity, positive = more growth | 0.4% of 270,000 active; calls by dose curve; further: potency means the concentration at half of the fitted maximal effect; actives are rising curves; nearly all actives have a fitted effect of over 50% in size
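In this qHTS, NS1 from influenza A is expressed in budding yeast, where it slows growth. Cells are switched from glucose to 2% galactose medium (pH 6.0, -URA), treated with compound, and growth recovery is read at OD600.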
Cycloheximide cs – counter-screen hit for Shiga toxin inhibitors, cycloheximide; cell reporter, cycloheximide protein synthesis inhibition counterscreen; 12% of 300,000 active; max response, %; in the data active means max response mostly above about 13%, no sharp cut-off; inactive means mostly below about 14%; further: read at 38.3 µM for the half of the compounds with a filed dose; 0% is about no effect
AmpC detergent – inhibitors of E. coli AmpC beta-lactamase with detergent; AID 485294; AmpC hydrolysis of nitrocefin, absorbance 480 nm, 0.01% Triton; P00811; Potency, µM (series often up to 114 µM), without a hit: at the highest dose activity change, negative = inhibition, usual class: inhibitors; 0.041% of 370,000 active;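 further: potency means the concentration at half of the fitted maximal effect; 0% = no-compound wells and -100% = no-enzyme wells; nearly all actives have a fitted effect of over 25% in size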
Target sequence (P00811 whole entry, looked up): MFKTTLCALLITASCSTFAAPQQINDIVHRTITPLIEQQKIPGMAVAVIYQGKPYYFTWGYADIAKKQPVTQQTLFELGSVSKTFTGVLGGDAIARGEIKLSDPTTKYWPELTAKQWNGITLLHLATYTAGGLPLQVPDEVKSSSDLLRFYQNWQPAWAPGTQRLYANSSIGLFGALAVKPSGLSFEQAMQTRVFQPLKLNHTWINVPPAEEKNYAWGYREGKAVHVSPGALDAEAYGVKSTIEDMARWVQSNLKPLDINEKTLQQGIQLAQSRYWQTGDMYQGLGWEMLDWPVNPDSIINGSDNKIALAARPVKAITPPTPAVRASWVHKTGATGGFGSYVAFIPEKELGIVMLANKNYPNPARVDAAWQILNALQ
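AmpC (5.3 nM in the dispensed reagent) in 20 mM phosphate pH 7.0 with 0.01% (detergent screen) or 0.0001% Triton X-100 was preincubated with compounds for 15 min at room temperature. Nitrocefin was then added from an 800 uM solution, and hydrolysis was followed at 480 nm.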
AmpC no deterg – blocks E. coli AmpC beta-lactamase in detergent-free assay. P00811. AmpC nitrocefin hydrolysis, absorbance 480 nm, 0.0001% Triton. Potency, µM (doses to about 57.1 µM), for inactives: top-dose activity change, negative = inhibition, usual class: inhibitors. 0.52% of 330,000 active;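 further: potency means the concentration at half of the fitted maximal effect; plate controls were no compound for no effect and no enzyme for full effect; nearly all actives have a fitted effect of over 20% in size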
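AmpC (5.3 nM in the dispensed reagent) in 20 mM phosphate pH 7.0 with 0.01% (detergent screen) or 0.0001% Triton X-100 was preincubated with compounds for 15 min at room temperature. Nitrocefin was then added from an 800 uM solution, and hydrolysis was followed at 480 nm.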
* hit, by the source's call; u = inconclusive; x = not tested or not shown; + = active, no number; [ ] = another dose, or the depositor's remark. The full list was thinned out, with hits kept by preference. Unless noted, the call rests on the fitted dose curve; in most records, active means well fitted curve in the direction sought with a large enough effect; inconclusive means small, poorly fitted or top-dose-only effect, or another doubt; inactive means no such curve, though single readings can be large; an effect the other way counts as inactive or inconclusive.

SMILES | Shiga toxin inh | NS1 inh | Cycloheximide cs | AmpC detergent | AmpC no deterg
Cc1c(-c2nc(N)nc(Nc3ccccc3F)n2)oc2ccccc12 | 187* | -32% | 57* | -1% | 30%
Cn1c(SCC(=O)NC2CC2)nnc1-c1cccs1 | 75* | -30% | 62* | -8% | 92%
C=CCc1cccc(/C=C/c2cc(=O)c3ccccc3[nH]2)c1O | 65* | 9% | 25* | -2% | -49%
Cc1ccc(C(=O)N/C(=C\c2ccc3c(c2)OCO3)C(=O)Nc2ccc(C(=O)O)cc2)cc1 | 39* | x | 14 | 2% | -29%
O=C1CC(NN2CCCCC2)C(=O)N1c1ccccc1 (stereo not given) | 61 | 2% | 13* | -4% | -36%
COc1cc(/C=C/C(=O)c2ccc(C)c([N+](=O)[O-])c2)cc(OC)c1O | -6 | -2% | -1 | -14% | -18%
O=C(Nc1ccccc1)N(C1=NCCC1)c1ccccc1 | 35 | -5% | -1 | 3% | 0%
O=C(O)c1cccc(CN2CCCCC2)c1 | x | 1% | x | x | x
Cc1ccc(C)c2c1cc(C)c1nnc(SCC(=O)c3cccs3)n12 | -6 | 29% | -1 | u | -21%
Cc1cc(Cc2c(C)c(C)c(Cc3cc(C)cc(C(C)(C)C)c3O)c(C)c2C)c(O)c(C(C)(C)C)c1 | x | -2% | x | x | x
O=C(Nc1ccc(Cl)cc1Cl)c1cc(S(=O)(=O)N2CCC3(CC2)OCCO3)ccc1F | x | x | x | 2% | x
Cc1ccc(N=Cc2ccc[nH]2)c(O)c1 | 98* | -10% | 44* | 2% | -24%
CCOc1ccc(-c2cc(NC(=O)Nc3ccccc3C(F)(F)F)c(C(=O)OC)s2)cc1 | x | x | x | 24% | x
O=C(NC1CC1)C(=O)c1c[nH]c2ccccc12 | 100* | -6% | 19* | -11% | -14%
O=C(CC1N=C2c3ccccc3N=C(SCC(=O)Nc3cccc(Cl)c3)N2C1=O)NCc1cccs1 (stereo not given) | x | x | x | -2% | x
COc1ccc(Nc2nc(-c3ccccc3)nc3ccccc23)c(OC)c1 | 13 | x | -1 | -15% | -23%[11.4 µM]
CSc1cccc(NC(=O)CSc2ncccc2C(=O)Oc2cccc([N+](=O)[O-])c2)c1 | -1 | 3% | 17* | -10% | -50%
COc1ccc(NC(=O)c2csc(Cc3ccc(Cl)cc3)n2)cc1 | 23 | 0% | 10 | -1% | -16%
O=C(NC(=S)Nc1cccnc1)c1cc2ccccc2o1 | 57* | 8% | 46* | -11% | -9%
CCSc1nnc(-c2ccccc2N)c(=O)[nH]1 | 53* | -38% | 24* | -10% | -23%
N#C/C(=C\c1c(N2CCCCCC2)nc2ccccn2c1=O)C(N)=O | 4 | 5% | -2 | 0% | -32%
Cc1c(C(=O)N(Cc2ccccc2F)C2CCS(=O)(=O)C2)oc2ccc(F)cc12 (stereo not given) | x | x | x | 8% | x
COc1ccccc1NC(=O)Nc1ccnn1C1CCN(C(=O)c2ccccn2)CC1 | -2 | -5% | 1 | -13% | -11%
COCCCNc1nc2c(-c3ccccc3)nnn2c2ccccc12 | x | x | x | 5% | x
CCC1C(=O)NCCN1C(=O)c1cccc(OC2CCN(S(=O)(=O)N(C)C)CC2)c1 (stereo not given) | 52 | 5% | 38* | 3% | 10%
SMILES | Shiga toxin inh | NS1 inh | Cycloheximide cs | AmpC detergent | AmpC no deterg
CC(Oc1ccccc1F)C(=O)NCC1(N2CCOCC2)CCCCC1 (stereo not given) | x | x | x | 10% | x
Cc1ccc(C(=O)Nc2scc(-c3ccccc3)c2C(=O)O)o1 | 35 | 5% | 14* | -6% | -32%
Cc1ccc(NC(=O)CN2C(=O)C(c3ccc(F)cc3)=NC23CCCCC3)c(C)c1 | x | x | x | 16% | x
N#Cc1cc2c(nc1SCC(=O)O)CCCCC2 | 58 | 5% | 19 | 1% | -6%
O=c1sc2ccccc2n1CCOc1ccccc1 | 66* | -14% | 39* | 2% | -21%
COc1nc(N)nc(NC23CC4CC(CC(C4)C2)C3)n1 | 21* | -41% | 15* | u | -21%
CCSc1nc2c(c(=O)[nH]1)C(c1ccc(C)cc1)C1=C(CCCC1=O)N2 (stereo not given) | 3 | x | -4 | -16% | -7%
O=C(NC1CCCCCC1)c1ccc(N2CCCC2=O)cc1 | 74* | 1% | 21 | -10% | -6%
Cc1cc(=O)[nH]c(SCC(=O)Nc2ccc(Br)cn2)n1 | 11 | u | -2 | 4% | 1.3µM*
CCn1c(=O)cc(SCC(=O)Nc2ccccc2N2CCN(C)CC2)c2ccccc21 | x | -2% | x | x | x
CC(=O)N1CCN(c2ccc(NC(=O)c3ccc([N+](=O)[O-])cc3)cc2)CC1 | 10 | 4% | -1 | -12% | -10%
Cc1ccccc1CNC(=O)C1CCN(S(=O)(=O)Cc2ccccc2)CC1 | x | x | x | 18% | x
CCOC(=O)c1cn2nc(Oc3ccc(C(=O)OC)cc3)ccc2n1 | -1 | -3% | 1 | -6% | 43%
CCc1cccc(N(C(=O)c2csnn2)C(C(=O)NC2CCCCC2)c2ccncc2)c1 (stereo not given) | -7 | 9% | 1 | -4% | 19%
Cc1cccc(Nc2nnc(SCC(=O)Nc3cccc(S(=O)(=O)N4CCCCC4)c3)s2)c1 | 78* | u | 29* | -4% | u
CCn1nc(C)c(/C=N/NC(=S)Nc2ccc(Cl)cc2Cl)c1C | + | 7% | 11 | 8% | 8%
NS(=O)(=O)c1ccc(N=Nc2c(O)c(C(=O)O)cc3ccccc23)cc1 | 7 | -3% | 4 | -10% | 22µM*
Cc1c(C(C)NC(=O)c2ccc3nc(Cc4ccccc4F)oc3c2)cnn1C (stereo not given) | 36* | -2% | 34* | -7% | 136%
Cc1ccccc1C(=O)Nc1nnc(SCc2cc(=O)n3ccccc3n2)s1 | x | x | x | -3% | x
COc1ccc(Nc2oc(-c3ccccc3F)nc2C#N)cc1 | 47* | 2% | 34* | 4% | -19%
NC(=O)c1c(NC(=O)CSc2nnc(-c3ccco3)n2-c2ccccc2)sc2c1CCC2 | 7 | 1.4µM* | 10 | -6% | -4%
CC(=O)N1N=C2/C(=C/c3ccccc3)CCCC2C1c1ccccc1 (stereo not given) | 72* | 0% | 48* | -4% | -19%
CCOc1ccc(C(=O)Cn2c(=O)n3nc(CCn4nc(C)cc4C)nc3c3cc(OC)c(OC)cc32)cc1 | x | x | x | -8% | x
CCOC(=O)COc1ncn(-c2ccccc2)n1 | -6 | -10% | -1 | 1% | -10%
O=C(O)c1cccc(N2C(=O)CSC2=S)c1 | 37 | 1% | 19* | -14% | -23%
O=C(Nc1cccc(C(F)(F)F)c1)c1cc(-c2ccco2)on1 | 15 | -25% | 8 | -11% | -33%
CCN(CC)S(=O)(=O)c1ccc2c(c1)N(CC(=O)Nc1cccnc1Cl)C(=O)CO2 | -11 | x | -3 | 3% | -4%
O=[N+]([O-])c1nn(-c2ccc3c(c2)OCCO3)n(O)c1=NC1CCCC1 | 42* | -2% | 32* | 3% | -12%

Screens from PubChem.
